Experimental data: PubChem BioAssay (NCATS)
Results filed as inconclusive are left out. A call without a number means that no potency is given here. The source made the active and inactive calls. Calls follow the shape of the dose curve; as a rule, active = well fitted curve in the direction sought with a large enough effect; inconclusive = small, poorly fitted or top-dose-only effect, or another doubt; inactive = no such curve, though single readings can be large; an effect the other way counts as inactive or inconclusive.

How the values were obtained:
[1] = Quantitative High-Throughput drug screen in 47 multiple myeloma cell lines against the NCATS MIPE library collection: KMS26_JCRB cell viability assay (AID 1918975); conditions: KMS26 myeloma cells viability, CellTiter-Glo ATP, 48 h; series mostly up to 45.8 µM; also: nearly all actives have a fitted effect of over 45% in size; also: potency is read from the fitted curve at half-maximal effect
How it was run: (§1)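 Inhibition of cell viability is measured here. Each line was plated at 500 cells per well, treated with MIPE 4.0 drugs, kept 48 hours at 37C, then assayed for ATP content by CellTiter-Glo luminescence.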

[2] = Quantitative High-Throughput drug screen in 47 multiple myeloma cell lines against the NCATS MIPE library collection: NCIH929_DSMZ cell viability assay (AID 1918978); conditions: NCI-H929 myeloma viability, CellTiter-Glo ATP, 48 h; series mostly up to 45.8 µM; also: nearly all actives have a fitted effect of over 35% in size; also: potency is read from the fitted curve at half-maximal effect
How it was run: (§2)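 Inhibition of viability over 48 h was scored by ATP content (CellTiter-Glo) in 500-cell wells. Zero and full viability were defined by media-only and DMSO-only wells.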

[3] = Quantitative High-Throughput drug screen in 47 multiple myeloma cell lines against the NCATS MIPE library collection: KMS12PE_JCRB cell viability assay (AID 1918972); conditions: KMS12PE myeloma viability, CellTiter-Glo ATP, 48 h; series mostly up to 45.8 µM; also: nearly all actives have a fitted effect of over 30% in size; also: potency is read from the fitted curve at half-maximal effect
How it was run: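 Steps: seed 500 cells per well; pin-transfer MIPE 4.0 library; incubate 48 h at 37C, 5% CO2, humidified; add CellTiter-Glo, 5 min room temperature; read luminescence.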

[4] = Quantitative High-Throughput drug screen in 47 multiple myeloma cell lines against the NCATS MIPE library collection: KMS20_JCRB cell viability assay (AID 1918973); conditions: CellTiter-Glo ATP, 48 h; series mostly up to 45.8 µM; also: nearly all actives have a fitted effect of over 45% in size; also: potency is read from the fitted curve at half-maximal effect
How it was run: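 CellTiter-Glo luminescence (ATP) after 48 h compound exposure, 37C/5% CO2; 500 cells/well; MIPE 4.0 approved/investigational drugs pinned in; DMSO = 100%, media only = 0% viability.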

[5] = Quantitative High-Throughput drug screen in 47 multiple myeloma cell lines against the NCATS MIPE library collection: MOLP8_DSMZ cell viability assay (AID 1918977); conditions: MOLP8 myeloma viability, CellTiter-Glo ATP luminescence, 48 h; series mostly up to 45.8 µM; also: nearly all actives have a fitted effect of over 45% in size
How it was run: as §2

[6] = Quantitative High-Throughput drug screen in 47 multiple myeloma cell lines against the NCATS MIPE library collection: KMS27_JCRB cell viability assay (AID 1918970); conditions: KMS27 myeloma cells, CellTiter-Glo ATP viability, 48 h; series mostly up to 45.8 µM; also: nearly all actives have a fitted effect of over 30% in size
How it was run: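 CellTiter-Glo luminescence after 48 h drug exposure at 37 °C; 500 cells/well, 1536-well format, pin-tool compound addition; DMSO = 100%, media-only = 0% viability.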

[7] = Quantitative High-Throughput drug screen in 47 multiple myeloma cell lines against the NCATS MIPE library collection: KMS12BM_JCRB cell viability assay (AID 1918971); conditions: KMS12BM myeloma viability, CellTiter-Glo ATP, 48 h; series mostly up to 45.8 µM; also: nearly all actives have a fitted effect of over 35% in size
How it was run: as §1

Cc1cc(Nc2nc(N[C@@H](C)c3ncc(F)cn3)ncc2Cl)n[nH]1
Potency [1]: 26.4 µM (active)

C[C@]1(c2nc3c(C(N)=O)cccc3[nH]2)CCCN1
Potency [2]: 23.5 µM (active)

COCCNCCCn1c(C(=O)CF)c(-c2ccc(C)cc2)c2c(N)ncnc21
Potency [3]: inactive
Potency [1]: inactive
Potency [2]: inactive

CCCCNc1cc(C(=O)O)cc(S(N)(=O)=O)c1Oc1ccccc1
Potency [3]: inactive
Potency [4]: inactive
Potency [1]: inactive
Potency [5]: inactive
Potency [2]: inactive

CC1(C)SCCN(S(=O)(=O)c2ccc(OCC#CCO)cc2)[C@@H]1C(=O)NO
Potency [6]: inactive
Potency [1]: 2.96 µM (active)

c1ccc(-c2nn3c(c2-c2ccnc4cc(OCCN5CCOCC5)ccc24)CCC3)nc1
Potency [6]: inactive
Potency [4]: inactive
Potency [1]: inactive

Nc1nc2c(ncn2COCCO)c(=O)[nH]1
Potency [6]: inactive
Potency [4]: inactive
Potency [1]: inactive
Potency [5]: inactive
Potency [2]: inactive

O=C(c1cc(Cc2n[nH]c(=O)c3ccccc23)ccc1F)N1CCN(C(=O)C2CC2)CC1
Potency [7]: inactive
Potency [5]: inactive

COc1cc(Nc2ncc3c(n2)-c2ccc(Cl)cc2C(c2c(F)cccc2OC)=NC3)ccc1C(=O)O
Potency [7]: inactive
Potency [2]: inactive

Fc1ccc(Cl)cc1-c1nc(Nc2ccncc2)c2nccnc2n1
Potency [6]: inactive
Potency [3]: 0.469 µM (active)
Potency [2]: 16.6 µM (active)

OC[C@H](Cc1ccccc1)Nc1nc(Oc2ccc3c(c2)CCC3)nc2c1ncn2Cc1ccc(-c2ccccc2)cc1
Potency [3]: inactive
Potency [5]: inactive

CN(C(=O)c1ccc(F)cc1C(F)(F)F)C1CCN(c2nnc(-c3ccnn3C)c3ccccc23)CC1
Potency [4]: 10.5 µM (active)

C1COC(NC(C2CC2)C2CC2)=N1
Potency [4]: inactive
Potency [1]: inactive
Potency [2]: inactive
